Screening results: PubChem, Broad Institute
PAX8 reporter: inhibitors of PAX8-driven TPO luciferase reporter, primary screen, RMG-I cells, single concentration; inhibition, % at 12.6 µM; AID 652154, 2013; 360,000 compounds, 1.2% hits; SteadyGlo, 24 h;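 active = mean replicate inhibition at least 60% with every replicate also reaching 60%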;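 also: luciferase light reporting Pax8 driven TPO promoter activity; plate controls were median of neutral control wells for no effect and mitoxantrone controls for full effect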
Shn3 inh set2: reduction of Shn3 3'UTR firefly luciferase signal, primary screen, Schnurri-3 inhibitor project, cell-based, Clone20 osteoblasts, set 2; Clone20 osteoblast Shn3 3'UTR firefly luciferase, 24 h; inhibition, % at 12.5 µM; 360,000 compounds, 0.52% hits;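 active = mean inhibition of at least 75% with every replicate also reaching 75%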;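 also: 0% = median of neutral control wells and 100% = pilot-screen positive control compound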
LMP1 NFkB inh: EBV LMP1-driven NF-kappaB luciferase reporter inhibitors, primary screen, cell-based, luminescence, single point. LMP1-induced NF-kappaB luciferase reporter cells. inhibition, % at 12.5 µM. 350,000 compounds, 0.69% hits. AID 504558, 2011; in the data active = inhibition above about 41%;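 also: 0% = neutral control wells and 100% = reference inhibitor control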
N-glyco inh: increase of ERlucT glycosylation luciferase signal, primary screen, N-linked glycosylation inhibitor project, D54 ERlucT cells, luminescence, set 2; reporter increase, % at 12.5 µM; 360,000 compounds, 0.23% hits; D54 ERlucT glycosylation luciferase reporter, 24 h; percent of 100 nM tunicamycin response;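 active = mean luciferase reporter signal, scaled so untreated is 0 and the glycosylation-blocking control 100, at or above a set limit in every replicate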;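 also: luciferase carries N-glycosylation sites so blocking glycosylation raises the light; 0% = median of neutral control wells and 100% = median of 100 nM tunicamycin wells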
NSD2 HMT inh: NSD2 histone methyltransferase inhibitors, primary screen, biochemical, AlphaScreen, single concentration, set 2; 310,000 compounds, 0.54% hits; inhibition, % at 12.5 µM; NSD2 peptide methylation, 120 min; in the data active = inhibition above about 50%
HIV Env fusion: inhibitors of HIV-1 Env-driven cell-cell fusion, primary screen, HeLa-JRFL effector, CEM21 target cells, luciferase | inhibition, % at 12.3 µM | 360,000 compounds, 1.1% hits | AID 651610, 2012;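 active = mean replicate inhibition score of at least 50 and every replicate individually at or above 50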;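 also: 0% = plate neutral controls and 100% = maraviroc near 300 nM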
Active calls of the source: *; [ ] = remark or other dose. This is a sample that favours compounds with a hit; in the whole collection about 2.8% have one here.

What do the screens show for `CC(C)NC(=O)N[C@@H]1C[C@@H]2O[C@H](CO)CC[C@@H]2O[C@@H]1CCc1ccc(-c2ccc(F)cc2)cc1`?
PAX8 reporter: -3.1

How did Nc1nc(F)nc2c1ncn2[C@@H]1O[C@H](COP(=O)(O)O)[C@@H](O)[C@@H]1O do in these assays?
NSD2 HMT inh: 0.6

How did COC(=O)CCC(=O)Nc1cc(Cl)cc(Cl)c1 do in these assays?
PAX8 reporter: 69.8*; Shn3 inh set2: 3.3; LMP1 NFkB inh: -7.4; N-glyco inh: 3.2; NSD2 HMT inh: 10.1; HIV Env fusion: -4.7

What do the screens show for `CN(C)C(=O)c1cccc(-c2ccc3n(c2=O)C[C@H]2[C@H](CO)[C@@H](C(=O)NCC(F)(F)F)[C@@H]3N2C)c1`?
HIV Env fusion: 4.7[16.7 µM]

Results for COc1cc(OC)c2cc(C(=O)N/N=C/c3cccc(OC)c3O)[nH]c2c1 ?
PAX8 reporter: 29.3; Shn3 inh set2: 95.6*; LMP1 NFkB inh: -2.6; N-glyco inh: -1.8; HIV Env fusion: 12.4

Results for COc1ccc(C#Cc2ccc([C@H]3[C@@H](CO)N4CCCCN(C(=O)Nc5cccc(F)c5)C[C@H]34)cc2)cc1 ?
PAX8 reporter: 75.5*

Results for C[C@@H]1CN([C@H](C)CO)C(=O)Cc2cc(NS(=O)(=O)c3ccccc3)ccc2O[C@@H]1CN(C)S(=O)(=O)c1ccc(Cl)cc1 ?
PAX8 reporter: 103.6*; HIV Env fusion: 2.3[16.7 µM]

How did Cc1ccc(C(=O)CSc2nnnn2C(C)C)c(C)c1 do in these assays?
PAX8 reporter: 1.6; Shn3 inh set2: 22.1; LMP1 NFkB inh: 45.9*; N-glyco inh: -20.2; NSD2 HMT inh: -4.3; HIV Env fusion: -3.2

What do the screens show for `Cc1noc(C)c1S(=O)(=O)N(C)C[C@@H]1Oc2ccc(NC(=O)Cc3ccccc3)cc2CC(=O)N([C@H](C)CO)C[C@@H]1C`?
PAX8 reporter: 3.9; HIV Env fusion: 64.9*[16.7 µM]

What do the screens show for `CC(C)CN(C(=O)COC(=O)C12CC3CC(CC(Cl)(C3)C1)C2)c1c(N)n(Cc2ccccc2)c(=O)[nH]c1=O`?
PAX8 reporter: 3.1; Shn3 inh set2: 8.4; LMP1 NFkB inh: 3.6; N-glyco inh: 0.1; NSD2 HMT inh: -0.5; HIV Env fusion: 32.6

Results for CC(=O)N1[C@H](CO)[C@@H](c2ccccc2)C12CN(Cc1cc(F)ccc1F)C2 ?
PAX8 reporter: -0.6

What do the screens show for `O=C(Nc1ccc(OC(F)F)c(Cl)c1)Nc1ccc2c(c1)OCO2`?
PAX8 reporter: -36.5; Shn3 inh set2: -1.5; LMP1 NFkB inh: -6.2; N-glyco inh: -7.2; NSD2 HMT inh: 0.7; HIV Env fusion: 9.7

What do the screens show for `CNC[C@H]1Oc2c(NC(=O)c3nc4ccccc4s3)cccc2C(=O)N([C@H](C)CO)C[C@@H]1C`?
PAX8 reporter: 61.2*; HIV Env fusion: 37.6[16.7 µM]

How did CNc1cccnc1C=NNC(N)=S do in these assays?
PAX8 reporter: 30.4; Shn3 inh set2: 93.9*; LMP1 NFkB inh: 67.2*; N-glyco inh: -7.1; NSD2 HMT inh: 3.4; HIV Env fusion: 81.4*

How did COc1cccc(-c2c(-c3cc(OC)cc(OC)c3)n(C)c3ccc(-c4cnc(N5CCOCC5)nc4)cc23)c1 do in these assays?
PAX8 reporter: 84.0*; Shn3 inh set2: 1.6; LMP1 NFkB inh: -64.2; N-glyco inh: -4.7; HIV Env fusion: -44.5

How did COC(=O)[C@]12C[C@H](CC(=O)NCCCN3CCCC3=O)C(=O)N(CCC3=CCCCC3)C1=C[C@H](C(C)(C)C)O[C@@H]2C do in these assays?
PAX8 reporter: 15.6; HIV Env fusion: 44.9

What do the screens show for `CC(C)CCn1c(Sc2nc3ccccc3o2)nc2c1c(=O)[nH]c(=O)n2C`?
PAX8 reporter: -103.2; Shn3 inh set2: -59.7; LMP1 NFkB inh: 57.4*; N-glyco inh: -13.6; NSD2 HMT inh: 0.8; HIV Env fusion: -8.9

What do the screens show for `COc1ccc2c(c1)[C@H]1[C@H](CO2)[C@H](c2ccccc2)[C@]2(C)C(=O)N[C@H](C)C(=O)N12`?
PAX8 reporter: 6.7; Shn3 inh set2: 8.9; LMP1 NFkB inh: -6.2; N-glyco inh: -2.3; HIV Env fusion: 9.4

Results for C[C@@H]1CCCCO[C@@H](CN(C)S(=O)(=O)c2ccc(Cl)cc2)[C@@H](C)CN([C@@H](C)CO)C(=O)c2cc(NS(=O)(=O)c3cn(C)cn3)ccc2O1 ?
PAX8 reporter: -15.4; HIV Env fusion: -6.1[16.7 µM]

What do the screens show for `NC(=O)CC(NC(=O)Cc1cccc2ccccc12)c1ccc(NC2CCC2)c([N+](=O)[O-])c1` (stereo not given)?
PAX8 reporter: 9.5; Shn3 inh set2: -29.8; LMP1 NFkB inh: 1.6; N-glyco inh: 3.1; HIV Env fusion: -5.8

How did CCN(CC)S(=O)(=O)c1ccc(N2CCCC2)c(NC(=O)Cc2ccc(OC)cc2)c1 do in these assays?
PAX8 reporter: 21.7; Shn3 inh set2: 15.1; LMP1 NFkB inh: -6.2; N-glyco inh: -0.8; NSD2 HMT inh: -1.5; HIV Env fusion: 54.1

What do the screens show for `O=C(C[C@@H]1CC[C@H](NS(=O)(=O)c2ccccc2)[C@H](CO)O1)N1CCC(Cc2ccccc2)CC1`?
PAX8 reporter: -21.0

Results for Cc1[nH]nc2c1C(c1ccc(-c3ccc(Cl)cc3)o1)C(C#N)=C(N)O2 (stereo not given) ?
PAX8 reporter: 31.9; Shn3 inh set2: -7.8; LMP1 NFkB inh: -12.1; N-glyco inh: 28.8*; NSD2 HMT inh: 7.1

Results for COc1ccc(NC(=O)CSc2nc3nc(-c4cccs4)cc(C(F)(F)F)c3c(=O)[nH]2)c(OC)c1 ?
PAX8 reporter: -36.6; Shn3 inh set2: 18.2; LMP1 NFkB inh: -7.7; N-glyco inh: 3.4; NSD2 HMT inh: 9.8; HIV Env fusion: -13.0

Results for C[C@H]1CN([C@@H](C)CO)S(=O)(=O)c2ccc(/C=C/c3ccccc3)cc2O[C@@H]1CN(C)C(=O)Nc1cc(F)ccc1F ?
PAX8 reporter: -17.7; HIV Env fusion: -12.3[16.7 µM]

What do the screens show for `COc1ccc(S(=O)(=O)N[C@H]2C=C[C@H](CC(=O)N3CCN(c4ccccc4)CC3)O[C@@H]2CO)cc1`?
PAX8 reporter: 17.0; HIV Env fusion: 59.4*[16.7 µM]

What do the screens show for `O=[N+]([O-])c1cccc(COc2ccccc2CN2CCCCC2)c1`?
PAX8 reporter: 1.1; Shn3 inh set2: 15.2; LMP1 NFkB inh: -4.2; N-glyco inh: 3.8; HIV Env fusion: -98.9

How did CC(=O)Nc1ccc(C2=NNC(=Nc3cccc(S(=O)(=O)N(C)C)c3)SC2)cc1 do in these assays?
Shn3 inh set2: 9.1; LMP1 NFkB inh: 4.3; N-glyco inh: -2.1

What do the screens show for `Cc1ccccc1N=C1N=C(N)c2ccccc21`?
PAX8 reporter: 137.7*; Shn3 inh set2: 0.7; LMP1 NFkB inh: -15.7; N-glyco inh: -0.7; NSD2 HMT inh: -0.6; HIV Env fusion: 24.2
